This is part of a sample that, as a whole, favours compounds with a hit. Of some 83,000 tested, about 20% had one in any assay.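 Negative percent growth values reflect cell death: -40 means 40% of the cells present at the start died, and -100 means all died.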 Active and inactive are the calls of the source. How the source made its calls: active means growth percent below 10; inactive means the rest.
Assays:
Test in all cases: NCI-60 one-dose screen, 48 h (100 = growth as untreated, 0 = no growth, -100 = all killed)
HOP-62 NSCLC = conditions: 10 µM unless noted
NCI-H522 lung = conditions: 10 µM unless noted
A549/ATCC NSCLC = conditions: 10 µM unless noted
COLO 205 colon = conditions: 10 µM
SNB-75 CNS = conditions: 10 µM unless noted
U251 CNS = conditions: 10 µM unless noted
SK-MEL-2 melanoma = conditions: 10 µM unless noted
EKVX NSCLC = conditions: 10 µM unless noted
ACHN renal = conditions: 10 µM unless noted
OVCAR-5 ovarian = conditions: 10 µM unless noted
SK-OV-3 ovarian = conditions: 10 µM unless noted
IGROV1 ovarian = conditions: 10 µM
NCI/ADR-RES ovarian = conditions: 10 µM unless noted
K-562 leukemia = conditions: 10 µM unless noted
OVCAR-4 ovarian = conditions: 10 µM unless noted
NCI-H322M lung = conditions: 10 µM unless noted
SR leukemia = conditions: 10 µM
HOP-92 NSCLC = conditions: 10 µM unless noted

Measured: growth

CC12CC[C@H](O)C=C1/C(=N/O)CC1C2CCC2(C)C1CC[C@@H]2O (some centres undefined)
inactive: HOP-62 NSCLC 96.4% | NCI-H522 lung 90.1% | A549/ATCC NSCLC 103% | COLO 205 colon 115% | SNB-75 CNS 79.2% | U251 CNS 105% | SK-MEL-2 melanoma 99.2% | EKVX NSCLC 89.6% | ACHN renal 95.5% | OVCAR-5 ovarian 96.2% | SK-OV-3 ovarian 95% | IGROV1 ovarian 94.4% | NCI/ADR-RES ovarian 101%

CCC[CH2][Sn]1([CH2]CCC)[O]C(=O)c2cccc([N+](=O)[O-])c2C(=O)[O]1
inactive: A549/ATCC NSCLC 42.4% | SK-OV-3 ovarian 12.2%
active: NCI-H522 lung -94.8% | COLO 205 colon -97.1% | K-562 leukemia -12.3% | SNB-75 CNS -82.3% | SK-MEL-2 melanoma -92% | ACHN renal -100% | OVCAR-5 ovarian -95.6% | OVCAR-4 ovarian -91.6% | IGROV1 ovarian -76% | NCI/ADR-RES ovarian -54.4%

NC(=O)C(Cl)Cl
inactive: NCI-H322M lung 94.4% | NCI-H522 lung 109% | COLO 205 colon 113% | K-562 leukemia 100% | SNB-75 CNS 96.4% | ACHN renal 104% | SR leukemia 99.5% | OVCAR-5 ovarian 101% | OVCAR-4 ovarian 105% | SK-OV-3 ovarian 109% | NCI/ADR-RES ovarian 114%

COc1cc(NCCCCCN=C(N)N)c2ncccc2c1
inactive: NCI-H322M lung 61.4% | HOP-62 NSCLC 45.7% | HOP-92 NSCLC 66.7% | A549/ATCC NSCLC 90.7% | COLO 205 colon 54.9% | K-562 leukemia 16.1% | U251 CNS 28.1% | EKVX NSCLC 65.4% | ACHN renal 105% | SR leukemia 33.5% | OVCAR-5 ovarian 97.3% | SK-OV-3 ovarian 94.9% | IGROV1 ovarian 23.6%
active: NCI-H522 lung 9.47%

C[C@]12C[C@H](O)[C@H]3[C@@H](CCC4=CC(=O)CC[C@@]43C)[C@@H]1CC[C@@H]2O
inactive: NCI-H322M lung 110% | HOP-62 NSCLC 105% | HOP-92 NSCLC 95.5% | K-562 leukemia 104% | SNB-75 CNS 85.7% | EKVX NSCLC 94.8% | SR leukemia 97.4% | OVCAR-5 ovarian 105% | OVCAR-4 ovarian 104% | IGROV1 ovarian 105%

N#C[Se]CCN1C(=O)C2C(C1=O)[C@H]1C=C[C@@H]2S1 (some centres undefined)
inactive: COLO 205 colon 68.3% | K-562 leukemia 24.3% | OVCAR-4 ovarian 25.3%
active: HOP-92 NSCLC -46.3% | A549/ATCC NSCLC -19.3% | U251 CNS -56.9% | EKVX NSCLC -51.6% | ACHN renal -2.15% | SR leukemia 6.77% | SK-OV-3 ovarian 4.59% | NCI/ADR-RES ovarian -10.7%

CCOC(=O)C1(c2ccccc2)CCN(CC(=O)c2ccc(NC(C)=O)cc2)CC1
inactive: A549/ATCC NSCLC 95% | K-562 leukemia 122% | SNB-75 CNS 114% | U251 CNS 99.2% | SK-MEL-2 melanoma 89.2% | EKVX NSCLC 102% | OVCAR-5 ovarian 100% | OVCAR-4 ovarian 122% | SK-OV-3 ovarian 101%

Oc1ccc(Br)cc1CN1CCN(Cc2ccc(Cl)cc2)CC1
active: NCI-H522 lung -84.4% | K-562 leukemia -34.3%
inactive: NCI-H322M lung 103% | HOP-62 NSCLC 57.6% | U251 CNS 48.9% | SK-MEL-2 melanoma 88.2% | ACHN renal 83.3% | OVCAR-5 ovarian 97.7% | NCI/ADR-RES ovarian 82.2%

From PubChem BioAssay (NCI)
